Compounds with a hit are over-represented: about 10% of the library has one in this group of screens.
JMJD2A Tudor inh = inhibitors of human JMJD2A Tudor domain. Potency, µM (doses to about 114 µM), for the others: at the highest dose activity change, negative = inhibition, hits mostly inhibitors. 4.4% of 390,000 active. AlphaScreen JMJD2A-Tudor / H3K4me3 peptide binding; also: potency is read from the fitted curve at half-maximal effect; % is scaled to controls: 0 for no effect and ±100 for the full control effect; nearly all actives have a fitted effect of over 50% in size
Six1-Eya2 blk = blocks human Six1 binding to Eya2. Q15475+O00167. AlphaScreen GST-Six1/His-Eya2 binding, biochemical; active compounds read low. activity change, % (no concentration beside the values). 0.56% of 360,000 active. AID 651725; in the data active = activity change below about -65%; inconclusive = mostly about -30% to -63%; also: % is scaled to controls: 0 for no effect and ±100 for the full control effect
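AlphaScreen with GST-Six1 and His-Eya2 (5X mix: 250 nM and 500 nM), glutathione donor and nickel acceptor beads; buffer 50 mM Tris pH 8.0, 300 mM NaCl, 1 mM TCEP; 1 h at 37 C in the dark.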
CtBP-E1A inh = CtBP/E1A binding inhibition | AID 651724 | 0.49% of 340,000 active | AlphaScreen GST-E1A/His-CtBP binding, 1536-well; active compounds read low | activity change, % (test concentration not listed); in the data active = activity change below about -65%; inconclusive = mostly about -30% to -63%; also: % is scaled to controls: 0 for no effect and ±100 for the full control effect
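In 5 uL wells, 23 nL compound meets equimolar GST-E1A and His-CtBP (5X stock 125 nM each) for 2 h, 37 °C. Beads (5X, 50 ug/mL) then 1 h, 37 °C, dark.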
BAZ2B inh = blocks human BAZ2B; Q9UIF8; AlphaScreen BAZ2B-H3K14Ac peptide displacement; Potency, µM (doses to about 114 µM), for inactives: at the highest dose activity change, negative = inhibition, hits mostly inhibitors; 4.4% of 360,000 active; also: potency is read from the fitted curve at half-maximal effect; % is scaled to controls: 0 for no effect and ±100 for the full control effect; nearly all actives have a fitted effect of over 60% in size
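AlphaScreen luminescence quantifies BAZ2B engagement of H3K14Ac peptide; the protein and biotinylated peptide are both at 50 nM final, buffer PBS pH 7.4 with 0.01% Tween-20, all steps at room temperature.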
HP1b binding inh = HP1-beta chromodomain-methylated histone interaction inhibition. Potency, µM (highest dose often 114 µM), for the others: at the top dose activity change, negative = inhibition, actives largely listed as inhibitors. 0.56% of 390,000 active. AID 540317. P83916. AlphaScreen HP1-beta / biotin-H3K9me3 peptide binding; also: potency is read from the fitted curve at half-maximal effect; nearly all actives have a fitted effect of over 70% in size
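HP1-beta protein (50 nM final) preincubated 30 min at room temperature with biotinylated H3(1-18)K9me3 peptide (50 nM) in PBS pH 7.4, 0.01% Tween-20, then compound added for 30 min. AlphaScreen streptavidin donor/nickel chelate acceptor beads (10 ug/mL final), 30 min dark, luminescence read.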
G9a block = blocks human histone lysine methyltransferase G9a; 8.8% of 350,000 active; G9a H3K9 monomethylation, AlphaScreen, 2 h; Potency, µM (series often up to 102 µM), for the others: at the highest dose activity, negative = inhibition, hits mostly inhibitors; AID 504332; Q96KQ7; also: potency is read from the fitted curve at half-maximal effect; % is scaled to controls: 0 for no effect and ±100 for the full control effect; nearly all actives have a fitted effect of over 75% in size
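AlphaScreen detection with an anti-monomethyl H3K9 antibody quantified product after a 2 h room-temperature reaction containing 500 nM biotinylated H3K9 peptide, 20 µM SAM and 20 nM enzyme, which had been preincubated 15 min with compound.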
* marks the source's active call; other numbers are inactive results; u = inconclusive; x = no result given; ! = a repeat was not active; [ ] = dose if it differs, or a comment. Unless noted, calls follow the shape of the dose curve; as a rule, active = well fitted inhibition curve with a large enough effect; inconclusive = small, poorly fitted or top-dose-only effect; inactive = no such curve, though single readings can be large or run the other way.

SMILES	JMJD2A Tudor inh	Six1-Eya2 blk	CtBP-E1A inh	BAZ2B inh	HP1b binding inh	G9a block
CCC(C)[C@H](NC(=O)NCCC1=CCCCC1)C(=O)OC (stereo partly drawn)	-7%	6	-3	-2%	0%	u
CC1CCC/C(=N/NC(=O)c2ccccc2-n2cccc2)C1 (stereo not drawn)	-28%	3	0	-7%	6%	1%[59 µM]
CCCN(CCC)C(=O)Cn1c(=O)n(-c2cccc(OC)c2)c(=O)c2c3c(sc21)CCCC3	-12%	x	x	2%	24%	-2%[59 µM]
COc1ccc(Nc2oc(-c3ccco3)nc2S(=O)(=O)c2ccc(F)cc2)cc1	u	-3	x	u	-6%	45µM*
O=c1c2c3c(sc2n(CCN2CCCCC2)c(=O)n1Cc1ccco1)CCCCC3	u	u	-29	-30%	-25%	50µM*
CCOC(=O)N1CCN(C(=S)NC(=O)c2cccc(OC)c2)CC1	-5%	17	-3	x	20%	x
CC(CNC(=O)CN(C)CC(=O)Nc1ccccc1Br)c1ccccc1 (stereo not drawn)	5%	0	-4	13%	32%	45µM*
CCOC(=O)c1c(S(=O)(=O)N2CCC(C(=O)Nc3ccc(C)cc3C)CC2)c(C)n(C)c1C	-11%	x	x	-7%	25%	8%[59 µM]
N#CCCn1c(=O)c(CCc2ccccc2)nc2cnc(Nc3ccccc3)nc21	x	x	x	x	x	1%[0.501 µM]
CC(=O)N/C(=C\c1ccccc1)C(=O)OCC(=O)N1CCCCCC1	-7%	-7	-21	1%	18%	-38%
CS(=O)(=O)N1N=C(c2ccco2)CC1c1ccc(Cl)cc1 (stereo not drawn)	-17%	3	-15	-6%	6%	50µM*
Cc1ccc(CN2CCN(C3CCNCC3)C(=O)C2=O)cc1	-13%	x	x	1%	26%	-4%[59 µM]
COc1ccc(/C=N/n2c(-c3cc(C)[nH]n3)n[nH]c2=S)cc1OC	3.5µM*	-3	x	u	16%	x
CC(C)CCC(CCNCc1ccccn1)c1ccc(Cl)cc1 (stereo not drawn)	79µM*	6	0	u	u	-11%
COc1ccc(-c2ccc(=O)n(CC(=O)NCCc3ccccc3)n2)cc1	2%	x	x	0%	8%	u
CCOc1ccc(-c2nn(CC(=O)NC3CCCC3)c3c2cnc2ccc(C)cc23)cc1	-17%	x	x	-17%	-9%	15%[59 µM]
COC/C=C/C1=CC2=CC(=O)C(C)(OC(=O)c3cnc4ccccc4n3)C(=O)C2=CN1CC(C)C (stereo not drawn)	u	-10	-2	x	-7%	x
c1ccc(C(Nc2cccnc2)c2ccccc2)cc1	-3%	-3	3	x	41%	x
CC1Cc2ccccc2N1C(=O)c1ccc(N2CCCCC2)c([N+](=O)[O-])c1 (stereo not drawn)	40µM*	u	-11	32µM*	u	32µM*
Clc1ccc(N2COC3c4cccc5cccc(c45)C32)cc1 (stereo not drawn)	-8%	1	3	2%	25%	-4%[59 µM]
O=c1c(-c2ccc(Cl)cc2)nc2cnc(N3CCOCC3)nc2n1Cc1ccc(F)cc1	x	x	x	x	x	24%[0.501 µM]
COc1ccccc1/C=C/C(=O)Nc1nc(N)n(-c2ccccc2)n1	-16%	-9	x	56µM*	42%	14%
CC(C)Oc1ccc(Cn2c(-c3ccco3)n[nH]c2=S)cc1	40µM*	-3	-4	-35%	-10%	0.71µM*
COc1ccccc1-c1n[nH]c(=S)n1-c1ccccc1	7.9µM*	3	4	-27%	37%	2.5µM*
COc1ccc(NC(=O)O/N=C/c2ccccc2)cc1	-23%	3	x	-13%	-7%	0%
SMILES	JMJD2A Tudor inh	Six1-Eya2 blk	CtBP-E1A inh	BAZ2B inh	HP1b binding inh	G9a block
NS(=O)(=O)c1ccc(NC(=S)NC2CCCC2)cc1	6%	-7	6	-5%	29%	8.9µM*
O=c1cc(N2CCNCC2)nc2sc(-c3ccncc3)nn12	-32%	x	x	x	x	x
Cc1ccc(Cn2c(C(C)Nc3nc(-c4ccc(Cl)cc4)cs3)nc3cc(C(=O)NCCCO)ccc32)cc1 (stereo not drawn)	79µM*	-8	-3	x	6%	x
Cc1ccc2c(c1)c1c(c(=O)n(Cc3ccccc3)c(=O)n1CC(=O)Nc1ccccc1F)n2C	-15%	x	x	-4%	-4%	-8%[59 µM]
O=c1c2ccccc2c(-c2ccccc2)nn1Cc1c(Cl)cccc1Cl	13%	-2	-23	-1%	55%	4%[12.7 µM]
COc1ccc(-c2nc(C)c(CCNC(=O)c3c(F)cccc3F)s2)cc1	-14%	x	x	2%	18%[57 µM]	1%[59 µM]
CS(=O)(=O)NN1C(=O)c2ccccc2NC1c1cccs1 (stereo not drawn)	3.5µM*	10	x	12%	8%	-34%
O=C(Nc1ccc(Cl)c(S(=O)(=O)N2CCCC2)c1)c1nn(CCO)c(=O)c2ccccc12	-33%	u	-21	-29%	1%	50µM*
C#CCOCCOCCOCCNc1nc(N2CCOCC2)nc(N2CCN(C(=O)[C@H](CCCCN)n3cc(CCC(=O)O)nn3)CC2)n1	-10%	7	2	x	23%	x
COc1cccc(C2CNC3(CCCC(C)C3)c3[nH]c4ccccc4c32)c1OC (stereo not drawn)	u	-28	x	45µM*	5%	u
COc1ccc(CNC(=O)CCc2ccc(S(=O)(=O)N3CCCCCC3)cc2)cc1	-3%	0	3	1%	30%	5%[2.33 µM]
Cc1cc(Nc2ccc(C)c(Cl)c2)n2nc(-c3ccccc3)nc2n1	-32%	x	x	1%	18%	-1%[59 µM]
CC1CCCCN1Cc1c(O)ccc2c(=O)c(-c3ccc(Br)cc3)coc12 (stereo not drawn)	-7%	1	2	-13%	23%	-6%
CCOc1cc(-c2ccc(OC(=O)c3ccccc3F)cc2)cc(=O)c2c(C)oc(C)c12	-33%	x	x	u	21%	-28%[59 µM]
O=C1SC(Nc2ccc(Cl)cc2)C(=O)N1Cc1ccccc1 (stereo not drawn)	8%	x	x	15%	75%	-43%[59 µM]
Cc1cccc(N2CCN(C(=O)c3cc4ccc5cccnc5c4[nH]3)CC2C)c1 (stereo not drawn)	28µM*	x	x	28µM*	-14%	u
COc1cc(C2c3c(oc4ccc(C)cc4c3=O)C(=O)N2Cc2ccccc2)ccc1O (stereo not drawn)	-13%	x	x	-33%	20%	-11%[59 µM]
COc1cc2c(cc1OC)C1(NCC2)C(=O)Nc2ccccc21 (stereo not drawn)	-8%	1	-9	-1%	9%	-4%[59 µM]
COc1cc(C(CC(=O)N2CCCC2)c2c(OC)cc(OC)c3c(-c4ccccc4)cc(=O)oc23)cc(OC)c1OC (stereo not drawn)	56µM*	-4	-6	50µM*	-13%	7%[12.7 µM]
CC1CCCCN1Cc1c(O)ccc2c(=O)c(-c3ccc(Cl)cc3)coc12 (stereo not drawn)	79µM*!	10	7	-3%	29%	9%
O=C1[C@@H]2CSC(c3ccc(F)cc3)N2C(=O)N1c1ccc(Cl)cc1 (stereo partly drawn)	35%	x	x	9%	77%	34%[59 µM]
Nn1c(COc2cccc(Br)c2)nnc1SCC(=O)N1CCc2ccccc2C1	-16%	0	2	-10%	52%	40µM*

High-throughput results from PubChem BioAssay.
